This excerpt belongs to a sample that is enriched for hits.
Pf Dd2 growth: qHTS Primary assay for Inhibitors of Plasmodium falciparum Dd2 growth in vitro. Potency, µM (doses to about 28.9 µM), usual class: inhibitors. 120,000 tested, 4.3% active. P. falciparum Dd2 growth, SYBR Green, 72 h; active means well fitted inhibition curve with a large enough effect; further: nearly all actives have a fitted effect of over 65% in size
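Readout: SYBR Green fluorescence, 485 nm excitation, 535 nm emission, after ~16 h lysis at 37C. Before that, Dd2-infected red cells (2.5% hematocrit) grew 72 h with compound, 29 uM top final concentration.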
A number is an active result; i = inactive; [ ] = another dose, or the depositor's remark.

SMILES	Pf Dd2 growth
COc1cc(NC(=O)CSc2nc(-c3ccc(C(C)C)cc3)no2)cc(OC)c1	0.708µM
CN(C)C(=O)c1ccc(OC2CCN(C(=O)c3ccco3)CC2)nc1	i
COc1cc(CNC(=O)c2cc3cn(C(C)C)cc3s2)cc(OC)c1	13µM
COc1ccc(Cn2c(SCc3ccc(C(=O)NCc4ccc(C)cc4)cc3)nc3cccnc32)cc1	10µM
Clc1ccccc1C1Cn2cnc(-c3nc(-c4ccccn4)no3)c2CO1 (configuration not stated)	6.3µM
CC(C)(CNc1ccc(-c2nc(C3CC3)no2)cn1)N1CCOCC1	i
CCOC(=O)c1cc(S(=O)(=O)N2CCN(c3cccc(OC)c3)CC2)[nH]n1	i
CCOC(=O)c1c(C)[nH]c(C)c1S(=O)(=O)N1CCCC(C(=O)N2CCN(c3cccc(C)c3C)CC2)C1 (configuration not stated)	0.562µM
Cc1nnnn1-c1cccc(-c2nc(Cc3cccs3)nn2CCO)c1	i
COc1ccc(CCNC(=O)CN2C(=O)C(c3ccccc3)=NC23CCCCC3)cc1OC	i
CN(C)c1ccc(C(=O)N[C@H]2C[C@H]3C(=O)NC[C@@H](CCC(=O)NCc4cccnc4)N3C2)cc1	i
CCc1cc(=O)n(CC(=O)Nc2cccc(Br)c2)c(N2CCOCC2)n1	i
Cc1ccc(C(=O)N2CCC3(CC2)NC(=O)c2ccccc2O3)cc1	i
CC(=O)N1CC2(CCCN2Cc2cccc(C(N)=O)c2)Cc2ccccc21 (configuration not stated)	i
CCOC(=O)C1(Cc2ccc(Cl)cc2)CCNCC1	3.55µM
O=C(NC[C@H]1O[C@H](Cc2cc(-c3ccc(F)cc3)on2)CC[C@@H]1O)c1ccc(F)cc1	i
Cc1cccc(NC(=O)Cn2c(-c3ccc(F)cc3)nc(C)c(CCO)c2=O)c1C	i
CCOCCCNC(=O)c1cc2c(=O)n(C)c3ccccc3c2n1C	i
COCCc1noc(C2Cc3ccccc3N2C(=O)Nc2cc(OC)cc(OC)c2)n1 (configuration not stated)	i[5.79 µM]
CCOCCn1c(=O)[nH]c2cc(C(=O)NCC(=O)N(C)C)ccc21	i
Cc1c(C(=O)N2CCC(c3nc4ccccc4s3)CC2)oc2cc(Br)ccc12	i
CCCCc1cc(C[C@H]2CNCC[C@H]2CC(=O)N(C)Cc2ccccc2)no1	6.31µM
CCOc1ccccc1C(=O)N1CCC2(CC1)N=C(c1cccc(Br)c1)NO2	i
COCCN1CCC(CN(C)C(=O)C(N)c2c(C)n[nH]c2C)CC1 (configuration not stated)	i
Cc1noc(C)c1CCC(=O)N1C[C@@H](CO)[C@H](c2ccccn2)C1	i
SMILES	Pf Dd2 growth
O=C(NCc1cc2n(n1)CCNC2)C(c1ccccc1)C1CCCC1 (configuration not stated)	i
CCc1ccc(S(=O)(=O)c2cn(Cc3ccc(OC)cc3)c3cc(OC)c(OC)cc3c2=O)cc1	11µM
CCC(=O)N1CCc2cc(Br)cc(S(=O)(=O)CCC(=O)Nc3cccc(Cl)c3)c21	7.08µM
O=C(Cn1c(-c2cccs2)cc2cc(F)ccc21)NCCCN1CCN(c2ccccc2F)CC1	8.9µM
O=C(C1CCCCC1)N1CCCC(c2noc(COc3ccccc3)n2)C1 (configuration not stated)	i
CCc1ccc(CNC(=O)c2nn(-c3ccc(OC)c(Cl)c3)c(=O)c3c2c2ccccc2n3C)cc1	i[5.79 µM]
CCN1C(=O)CCN(C(=O)c2ccc3cc[nH]c3c2)CC12CCOCC2	i
O=C1CC(c2ccccc2)N(C(=O)CNC(=O)C2CC2)CCCCCCN1 (configuration not stated)	i
CC(C)(C)C(=O)Nc1nc2c(s1)C[C@@H]1[C@](C)(CO)[C@H](O)CC[C@@]1(C)[C@@H]2CC(=O)NCc1ccco1	i
O=C(CCC[C@H]1NC[C@@H]2CC1CN(Cc1ccccc1)C2)N1CCCC1	i
COCCN1C(=O)c2ccccc2C(C(=O)N2CCSCC2)C12CCCC2 (configuration not stated)	i
CCCCNC(=O)CSC1=Nc2ccccc2C2=NC(CCC(=O)NCc3ccccc3OC)C(=O)N12 (configuration not stated)	i
COc1ccccc1Nc1sc(C(=O)c2ccc(C)cc2C)c(N)c1S(=O)(=O)c1ccccc1	i
Cc1ccccc1C(=O)N1CCC(c2nc3ccccc3s2)CC1	1.26µM
Cc1ccc(NC(=O)N2C[C@@H](F)C[C@H]2C(=O)N2CCc3ccccc3C2)c(C)c1	i
C#CCNC(=O)C[C@@H]1O[C@H](CNC(=O)c2cccc(F)c2)[C@@H](O)[C@H]1O	i
CNC(=O)[C@@H]1CN(Cc2ccccc2C(F)(F)F)C[C@H]1CO	i
COC1C(=O)N(c2cccc(F)c2)C12CCN(C(=O)CC1CCN(C(C)=O)CC1)CC2 (configuration not stated)	i
COc1cc(NC(=O)Cn2cc(S(=O)(=O)c3ccccc3)c(=O)c3ccccc32)cc(OC)c1	i

Screening data as filed in PubChem BioAssay.
